For assay [1], the target named is Lysosomal acid glucosylceramidase (Homo sapiens) (UniProt P04062). The experiment in a line: Glucocerebrosidase-p2 (AID 348; in the data active = potency below about 10 µM; note: potency is the fitted concentration of half-maximal effect). Conditions: purified GBA, blue fluorogenic substrate, 40 min. Summed up:
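Normal human glucocerebrosidase (0.2 nM) with blue fluorogenic substrate (80 uM final) in citrate/phosphate pH 5.9 with 10mM sodium taurocholate, 0.01% tween-20; 40 min RT, NaOH/glycine stop; fluorescence Ex 365/Em 440; AC50 from a titration from 0.6 nM upwards.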

The nature of assay [2]: AP1 Signaling Pathway (AID 357; active = well fitted curve in either direction with a large enough effect, not every such curve was filed as active;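 note: ME-180 reporter cells stimulated with EGF at its EC50 level; % is set by controls: 0 for no effect and ±100 for the full control effect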). Conditions: ME-180 AP-1-bla reporter, EGF-induced, beta-lactamase ratio, 5 h; at 7.69 µM (top of the series) unless noted. The method, boiled down:
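Cells are seeded overnight, exposed to compound titrations and an EC50 level of EGF for 5 hours at 37 °C, then loaded with CCF4 dye for 2.5 hours. Beta-lactamase activity under the AP-1 element is read as a blue/green ratio.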

The nature of assay [3]: NFAT Signaling Pathway (AID 444; active = well fitted curve in either direction with a large enough effect, not every such curve was filed as active;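 note: carbachol stimulus at about its EC50 of 1 µM final; % is set by controls: 0 for no effect and ±100 for the full control effect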). Conditions: Jurkat NFAT-bla M1, carbachol, beta-lactamase ratio, 5 h; at 7.69 µM (top of the series) unless noted. Summed up:
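Read-out: CCF4 FRET ratio (460 nm/530 nm) after 1 h RT dye loading, used for %activity and AC50 from titration series. Cells: Jurkat NFAT-β-lactamase/M1 line, treated with compound plus 1 uM carbachol for 5 h, 37 °C.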

The nature of assay [4]: Stat Signaling Pathway (AID 446; active = well fitted curve in either direction with a large enough effect, not every such curve was filed as active;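 note: ME-180 cervical cancer cells given 40 pM IL-6 alongside compound; SIE-controlled beta-lactamase reporter measured as 460/530 nm FRET emission ratio; % is set by controls: 0 for no effect and ±100 for the full control effect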). Conditions: ME-180 (cervical carcinoma) SIE beta-lactamase reporter, IL-6 stimulated, 5 h; at 7.69 µM (top of the series) unless noted. Summed up:
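Emission at 460 and 530 nm (excitation 405 nm) reports SIE-controlled beta-lactamase in ME-180 cells. Cells received compound with 40 pM IL-6 for 5 hrs at 37 C; data scaled between 300 pM IL-6 and 125 nM JAK-inhibitor controls.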

The target in assay [5] is Glucocorticoid receptor (Homo sapiens) (UniProt P04150). The experiment in a line: GR-GFP Redistribution (AID 450;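 active = compounds whose dose series gives a full or clear partial fitted curve of increased nuclear translocation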; note: potency is the fitted concentration of half-maximal effect). The conditions noted are these: U2OS GR-GFP nuclear translocation, laser cytometry, 2 h.
Glucocorticoid receptor (Homo sapiens), sequence (P04150 whole entry, looked up, the tested form may be a part): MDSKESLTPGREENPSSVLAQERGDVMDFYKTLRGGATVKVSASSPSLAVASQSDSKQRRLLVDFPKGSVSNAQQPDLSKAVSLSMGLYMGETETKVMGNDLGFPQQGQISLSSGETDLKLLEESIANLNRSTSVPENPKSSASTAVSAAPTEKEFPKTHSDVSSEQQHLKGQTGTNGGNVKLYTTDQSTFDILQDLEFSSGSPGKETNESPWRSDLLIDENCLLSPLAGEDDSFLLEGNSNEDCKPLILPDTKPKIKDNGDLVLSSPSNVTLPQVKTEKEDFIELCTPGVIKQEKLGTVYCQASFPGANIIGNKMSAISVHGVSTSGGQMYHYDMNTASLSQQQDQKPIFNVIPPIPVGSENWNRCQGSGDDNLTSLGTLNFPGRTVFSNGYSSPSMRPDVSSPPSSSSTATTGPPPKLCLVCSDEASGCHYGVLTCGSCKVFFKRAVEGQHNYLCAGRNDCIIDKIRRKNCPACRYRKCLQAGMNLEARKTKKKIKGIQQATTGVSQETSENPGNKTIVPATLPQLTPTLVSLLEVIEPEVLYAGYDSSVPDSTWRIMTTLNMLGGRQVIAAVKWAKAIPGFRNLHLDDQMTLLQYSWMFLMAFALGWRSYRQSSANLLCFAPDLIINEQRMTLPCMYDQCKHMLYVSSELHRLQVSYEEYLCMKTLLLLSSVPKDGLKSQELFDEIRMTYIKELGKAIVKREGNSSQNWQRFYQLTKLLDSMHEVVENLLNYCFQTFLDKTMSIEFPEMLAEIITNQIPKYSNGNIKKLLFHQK
The target in assay [6] is Mitogen-activated protein kinase 10 (Mus musculus) (UniProt Q61831). As to the kind of experiment: JNK3 AlphaScreen Assay (AID 530; active = well fitted curve in either direction with a large enough effect, not every such curve was filed as active;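 note: kinase came from lysate of stimulated human HepG2 cells; signal reports phosphorylation of biotinylated GST-cJun 1-79 at Ser73 with 10 µM ATP; % is set by controls: 0 for no effect and ±100 for the full control effect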). Conditions: JNK3 lysate, c-Jun phosphorylation; series mostly up to 57.1 µM. Summed up:
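qHTS titrations with 15 min compound pre-incubation before adding ATP (10 uM final). Read-out: AlphaScreen of Ser73-phosphorylated biotin-GST-cJun using HepG2 lysate JNK3 activated by IL-1β and TNFα.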
(In general: Alpha assays give light when donor and acceptor beads are brought close together.)

In assay [7] the target is 3',5'-cyclic-AMP phosphodiesterase 4B (Homo sapiens) (UniProt Q07343). As to the kind of experiment: qHTS Assay for Inhibitors of PDE-IV (AID 607; active = well fitted activation curve with a large enough effect in the main read-out, with a control signal flat, not every such curve was filed as active; note: % of control where 0% means no effect). The conditions noted are these: HEK293 ACTOne CNG channel cells, membrane potential fluorescence; series mostly up to 22.9 µM. The method, boiled down: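 The readout is membrane depolarisation from a cAMP-sensing CNG channel, detected with a potential dye at ex 535/em 590. Cells were HEK293-derived (endogenous PDE-IV) at 1000 cells/well, titrated up to 22.9 uM final.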
3',5'-cyclic-AMP phosphodiesterase 4B (Homo sapiens), sequence (Q07343 whole entry, looked up): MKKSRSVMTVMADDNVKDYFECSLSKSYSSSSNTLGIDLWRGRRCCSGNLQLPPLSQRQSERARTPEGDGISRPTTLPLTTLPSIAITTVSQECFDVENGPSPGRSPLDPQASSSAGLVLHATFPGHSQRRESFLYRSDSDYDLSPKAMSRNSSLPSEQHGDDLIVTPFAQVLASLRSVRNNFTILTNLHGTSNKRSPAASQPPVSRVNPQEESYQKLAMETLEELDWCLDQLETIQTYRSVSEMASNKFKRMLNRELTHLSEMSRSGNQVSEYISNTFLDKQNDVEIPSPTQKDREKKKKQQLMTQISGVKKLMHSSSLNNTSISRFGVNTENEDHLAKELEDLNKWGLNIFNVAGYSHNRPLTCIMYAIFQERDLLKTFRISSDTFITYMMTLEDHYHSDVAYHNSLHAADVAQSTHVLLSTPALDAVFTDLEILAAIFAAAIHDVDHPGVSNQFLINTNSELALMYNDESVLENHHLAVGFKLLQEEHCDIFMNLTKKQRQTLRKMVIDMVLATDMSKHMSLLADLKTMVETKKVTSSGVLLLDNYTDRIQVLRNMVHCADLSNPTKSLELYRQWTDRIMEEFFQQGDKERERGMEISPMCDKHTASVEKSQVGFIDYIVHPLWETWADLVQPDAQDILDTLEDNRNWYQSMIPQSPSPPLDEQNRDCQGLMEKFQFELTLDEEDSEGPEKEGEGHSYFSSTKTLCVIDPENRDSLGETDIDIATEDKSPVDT
A general note: Quantitative high-throughput screening tests each substance at several concentrations.

The target in assay [8] is Dual specificity protein kinase CLK4 (Homo sapiens) (UniProt Q9HAZ1). The experiment in a line: qHTS Assay for Inhibitors of CDC-like Kinase 4 (Kinase-Glo Assay) (AID 1770). Note: nearly all actives have a fitted effect of over 65% in size. Note: potency is the fitted concentration of half-maximal effect. The conditions noted are these: recombinant Clk4, Kinase-Glo ATP depletion luminescence; series mostly up to 66.7 µM. Summed up:
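Readout: Kinase-Glo luminescence from ATP left after a 4.5 h room-temperature reaction of 25 nM Clk4 with 100 uM RS peptide and 1 uM ATP (final). Buffer: 25 mM Tris pH 7.5, 10 mM MgCl2.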

Assay [9] shares this target. As to the kind of experiment: qHTS Assay for Inhibitors of CDC-like Kinase 4 (ADP-Glo Assay) (AID 1771). Note: nearly all actives have a fitted effect of over 70% in size. Note: potency is the fitted concentration of half-maximal effect. Conditions: recombinant CLK4, ADP-Glo luminescence; series mostly up to 80 µM. The method, boiled down:
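Compounds are pin-transferred onto substrate mix (100 uM RS peptide, 1 uM ATP), then 25 nM Clk4 is added. After 1 hr at room temperature, ADP-Glo reagent runs 45 min, detection reagent 30 min, then luminescence is read.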

Assay [10] shares this target. The experiment in a line: qHTS Assay for Inhibitors of CDC-like Kinase 4 (ADP-FP Assay) (AID 1795). Note: nearly all actives have a fitted effect of over 60% in size. Note: potency is the fitted concentration of half-maximal effect. The conditions noted are these: Transcreener ADP fluorescence polarization; series mostly up to 50 µM. Summed up: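 FP readout: Orange Transcreener ADP2 tracer (4 nM) plus ADP antibody, read after 30 min at room temperature. Kinase step: 6.25 nM Clk4, 100 uM RS peptide, 1 uM ATP, pH 7.5, 1 h.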

The target of assay [11] is Ubiquitin carboxyl-terminal hydrolase 1 (Homo sapiens) (UniProt O94782). The experiment in a line: Inhibitors of USP1/UAF1: Pilot qHTS (AID 504865).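 Note: rhodamine fluorescence freed from ubiquitin-rhodamine substrate followed over time; top concentration of the series differs between compounds; % is set by controls: 0 for no effect and ±100 for the full control effect; nearly all actives have a fitted effect of over 35% in size.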 Conditions: purified USP1/UAF1, Ub-rhodamine cleavage fluorescence; series mostly up to 54.9 µM. The method, boiled down:
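1nM USP1/UAF1 + cpd, 15 min RT; start w/ Ub-Rho 150nM final; kinetic FL 480/540 nm, 6 reads q60 s. Buffer 50mM HEPES pH 7.8, 0.5mM EDTA, 1mM TCEP, 0.01% Tween-20, 0.1 mg/ml BSA.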

Assay [12] is described as follows: Primary qHTS for small molecule stabilizers of the endoplasmic reticulum resident proteome: Secreted ER Calcium Modulated Protein (SERCaMP) assay (AID 1508630). Note: % is set by controls: 0 for no effect and ±100 for the full control effect. Conditions: SH-SY5Y GLuc-SERCaMP (Gaussia luciferase released on ER calcium loss) secretion, thapsigargin, luminescence; series mostly up to 38.4 µM. The method, boiled down: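 The SH-SY5Y reporter protocol was run at 3 concentrations up to 38.3 uM (primary) or 11 concentrations (follow-up): 16 h compound, 100 nM thapsigargin for 4 h, then extracellular luciferase luminescence.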

Assay [13] has as its target Glucocorticoid receptor (Homo sapiens) (UniProt P04150). The experiment in a line: GR-EFC Redistribution (AID 451; calls by dose curve; note: potency is the fitted concentration of half-maximal effect). The conditions noted are these: CHO-K1 GR-EFC translocation, beta-gal luminescence, 2 h. Summed up: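 Translocation of GR-ED fusion to nuclear EA restores b-gal, read by luminescence after 1 h room-temperature detection. Engineered CHO-K1 biosensor cells, 1,000/well, exposed 2 h at 37 C to titrations up to 46 uM final.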

For assay [14], the target named is Cytochrome P450 3A4 (Homo sapiens) (UniProt P08684). As to the kind of experiment: qHTS Assay for Activators of Cytochrome P450 3A4 (AID 885). Note: nearly all actives have a fitted effect of over 65% in size. The conditions noted are these: recombinant CYP3A4, Luciferin-PPXE luminescence, 60 min; series mostly up to 57.1 µM. Summed up: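 Activators are scored by enhanced luminescence from CYP3A4 conversion of luciferin-PPXE (25uM, equal to KM) to luciferin, after 60 min at RT with an NADPH-regenerating system.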
Cytochrome P450 3A4 (Homo sapiens), sequence (P08684 whole entry, looked up): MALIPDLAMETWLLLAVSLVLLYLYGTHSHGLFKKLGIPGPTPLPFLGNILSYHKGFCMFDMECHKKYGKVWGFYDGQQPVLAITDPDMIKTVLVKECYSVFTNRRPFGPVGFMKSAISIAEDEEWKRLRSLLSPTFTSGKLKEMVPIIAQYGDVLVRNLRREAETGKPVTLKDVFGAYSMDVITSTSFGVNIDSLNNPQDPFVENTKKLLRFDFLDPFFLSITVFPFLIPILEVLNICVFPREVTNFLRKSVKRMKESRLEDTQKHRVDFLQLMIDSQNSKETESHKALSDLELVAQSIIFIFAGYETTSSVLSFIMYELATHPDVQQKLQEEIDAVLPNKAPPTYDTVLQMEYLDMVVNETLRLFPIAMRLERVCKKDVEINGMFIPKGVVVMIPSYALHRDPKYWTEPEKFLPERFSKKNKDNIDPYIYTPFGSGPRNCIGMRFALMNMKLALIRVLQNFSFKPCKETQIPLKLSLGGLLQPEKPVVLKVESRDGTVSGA

Structures are written as SMILES. Values without a mark were called inactive. Inconclusive results are not listed. The source made the active and inactive calls. Unless noted, calls come from the whole dose curve; as a rule, active = well fitted curve in the direction sought with a large enough effect; inconclusive = small, poorly fitted or top-dose-only effect, or another doubt; inactive = no such curve, though single readings can be large; an effect the other way counts as inactive or inconclusive.

Lysosomal acid glucosylceramidase (Homo sapiens), sequence (P04062 whole entry, looked up): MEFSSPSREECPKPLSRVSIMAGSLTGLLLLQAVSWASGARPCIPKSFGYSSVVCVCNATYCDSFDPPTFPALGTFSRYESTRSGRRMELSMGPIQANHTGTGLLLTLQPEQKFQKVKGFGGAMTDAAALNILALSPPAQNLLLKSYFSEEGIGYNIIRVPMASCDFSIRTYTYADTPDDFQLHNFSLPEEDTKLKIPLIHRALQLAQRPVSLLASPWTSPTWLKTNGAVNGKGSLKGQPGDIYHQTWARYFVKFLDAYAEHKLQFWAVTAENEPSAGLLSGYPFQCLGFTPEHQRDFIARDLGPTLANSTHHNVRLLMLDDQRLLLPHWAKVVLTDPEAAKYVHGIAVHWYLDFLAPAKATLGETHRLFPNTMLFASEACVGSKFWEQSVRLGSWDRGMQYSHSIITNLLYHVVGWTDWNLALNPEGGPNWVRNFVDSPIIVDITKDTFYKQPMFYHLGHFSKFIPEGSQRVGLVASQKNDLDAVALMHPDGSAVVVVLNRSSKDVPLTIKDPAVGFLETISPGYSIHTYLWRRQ
Ubiquitin carboxyl-terminal hydrolase 1 (Homo sapiens), sequence (O94782 whole entry, looked up): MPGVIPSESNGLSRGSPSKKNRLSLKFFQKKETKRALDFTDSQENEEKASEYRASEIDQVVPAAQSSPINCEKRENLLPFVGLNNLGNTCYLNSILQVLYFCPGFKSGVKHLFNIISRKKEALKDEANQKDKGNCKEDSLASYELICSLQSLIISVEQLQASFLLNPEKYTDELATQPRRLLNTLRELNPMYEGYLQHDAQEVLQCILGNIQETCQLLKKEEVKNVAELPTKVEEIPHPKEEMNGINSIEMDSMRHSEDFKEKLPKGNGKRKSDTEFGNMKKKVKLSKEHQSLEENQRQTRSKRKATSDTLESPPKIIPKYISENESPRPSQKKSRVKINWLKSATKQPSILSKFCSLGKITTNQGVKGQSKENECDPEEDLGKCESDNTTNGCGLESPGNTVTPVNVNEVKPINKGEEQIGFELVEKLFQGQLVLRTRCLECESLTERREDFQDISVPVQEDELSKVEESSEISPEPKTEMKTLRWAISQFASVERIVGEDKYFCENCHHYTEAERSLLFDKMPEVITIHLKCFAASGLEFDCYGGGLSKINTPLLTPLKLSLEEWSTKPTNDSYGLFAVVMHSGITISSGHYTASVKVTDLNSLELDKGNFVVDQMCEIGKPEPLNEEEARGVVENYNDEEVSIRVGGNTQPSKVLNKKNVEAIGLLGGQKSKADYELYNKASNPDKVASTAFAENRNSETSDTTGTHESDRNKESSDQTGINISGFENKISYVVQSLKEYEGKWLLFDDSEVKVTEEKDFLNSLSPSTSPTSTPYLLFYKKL
Dual specificity protein kinase CLK4 (Homo sapiens), sequence (Q9HAZ1 whole entry, looked up): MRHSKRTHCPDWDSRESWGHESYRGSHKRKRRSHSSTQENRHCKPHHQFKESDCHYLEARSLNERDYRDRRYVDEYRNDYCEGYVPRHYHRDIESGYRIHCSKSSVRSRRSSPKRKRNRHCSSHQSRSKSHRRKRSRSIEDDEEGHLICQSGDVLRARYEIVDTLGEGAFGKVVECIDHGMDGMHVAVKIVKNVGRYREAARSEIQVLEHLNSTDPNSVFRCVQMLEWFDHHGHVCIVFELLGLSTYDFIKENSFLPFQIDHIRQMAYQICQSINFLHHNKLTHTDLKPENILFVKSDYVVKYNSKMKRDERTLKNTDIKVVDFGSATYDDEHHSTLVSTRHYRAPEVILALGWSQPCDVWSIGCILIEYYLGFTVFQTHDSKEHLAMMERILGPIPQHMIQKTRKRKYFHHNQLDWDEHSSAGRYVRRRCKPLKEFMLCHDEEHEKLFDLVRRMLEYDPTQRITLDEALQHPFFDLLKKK

As to `COCCn1c(=O)c(-c2ccc(OC)cc2)nc2cnc(N3CCOCC3)nc21`, the Potency in assay [1] was above 11.4 µM; in [5], above 9.22 µM. The figures for the activity change, negative = inhibition in assay [2] and in assay [3] were -13.6% and 8.4%, respectively. In [4], the activity, negative = inhibition was 25.9%. In addition, the Potency result in [6], in [7], in assay [8], in assay [9], in [10] and in [11] was “inactive” throughout. Further, the outcome in assay [12] was inactive.

As for `COc1ccc(-c2nc3cnc(N(C)C)nc3n(C)c2=O)cc1`, the Potency in [1] was above 11.4 µM; in assay [5], above 9.22 µM; in assay [13], above 46 µM. Besides, the activity change, negative = inhibition in assay [2] was 11%; in [3], 6.21%. Further, the activity, negative = inhibition in assay [4] was 10.4%. Moreover, the Potency entry in assay [6], in assay [7], in assay [8], in assay [9], in assay [10] and in [11] was “inactive” each time. Also, in [12], the result was inactive.

Turning to `COc1ccc(Oc2ncc3ncc(=O)n(-c4ccc(OC)cc4)c3n2)cc1`, the Potency in [1] is above 11.4 µM; in assay [5], above 9.22 µM; in assay [13], above 46 µM; in assay [8], 2.82 µM (active); in assay [9], 2 µM (active); in [10], 4.47 µM (active). Also, the activity change, negative = inhibition in assay [2] was -24.9%; in assay [3] it was -12.3%. In addition, the activity, negative = inhibition in assay [4] is -13.9%. Besides, the Potency result in [6], in [7] and in assay [11] was “inactive” throughout. Besides, the outcome in assay [12] was inactive.

On to `COc1ccc2[nH]cc(CCNc3ccnc(-c4cccc(C#N)c4)n3)c2c1`, for which the Potency is above 11.4 µM in assay [1]; above 46 µM in assay [5]; above 46 µM in assay [13]; 12.6 µM (active) in assay [8]; 12.6 µM (active) in assay [9]; 8.91 µM (active) in assay [10]. Besides, the activity change, negative = inhibition was -12.9% in [2] and 23.2% in [3]. Also, the activity, negative = inhibition in assay [4] is -8.5%. Moreover, the Potency result in assay [6], in assay [7] and in [11] was “inactive” each time. Besides, in assay [12], the result was inactive.

With `COCCn1c(=O)c(CCc2ccccc2)nc2cnc(N3CCOCC3)nc21`, the values for the Potency in [1], in assay [5] and in assay [13] were above 11.4 µM, above 9.22 µM and above 46 µM, respectively. For the same compound, the results for the activity change, negative = inhibition in assay [2] and in assay [3] were -24.7% and -12.9%, respectively. Further, the activity, negative = inhibition in assay [4] was -3.32%. Also, the Potency result in assay [6], in assay [7], in assay [8], in assay [9], in [10] and in assay [11] was “inactive” in each case. The outcome in assay [12] was inactive.

Turning to `COc1ncc2nc(-c3ccccc3)c(=O)n(CCC#N)c2n1`, the Potency is above 11.4 µM in [1] and above 46 µM in assay [13]. Further, the activity change, negative = inhibition in [2] was -23.7%; in assay [3], -5.79%. Also, in assay [4], the activity, negative = inhibition is -14.9%. Also, the Potency result in assay [6], in assay [7], in assay [8], in assay [9], in assay [10] and in [11] was “inactive” each time. For the same compound, the result in assay [12] was inactive.

With `COc1ncc2nc(-c3ccc(Cl)cc3)c(=O)n(C)c2n1`, the figures for the Potency in assay [1], in [5] and in assay [13] were above 11.4 µM, above 9.22 µM and above 46 µM, respectively. Further, the activity change, negative = inhibition in [2] was -10.2%; in [3], 8.73%. Besides, the activity, negative = inhibition in assay [4] was 1.71%. Further, the Potency result in assay [6], in assay [7], in [14], in assay [8], in assay [9] and in [10] was “inactive” each time. Moreover, the Potency result in assay [11] was “inactive”. The result in assay [12] was inactive.

Source of the values: PubChem BioAssay (NCATS).
